About 83,000 compounds went through this panel and 20% of them were active in at least one assay; those are over-represented in the sample as a whole.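 Activity criterion: percent growth below 10, measured after cells in 96-well plates were exposed to a single compound concentration for 48 hours.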 Unmarked numbers belong to inactive results. Activity calls are given as the source filed them.
System: MDA-MB-468 breast
Test: NCI-60 one-dose screen, 48 h (100 = growth as untreated, 0 = no growth, -100 = all killed)
Conditions: 10 µM unless noted

| SMILES | growth |
| --- | --- |
| O=S(=O)(O)c1ccc2cc(O)ccc2c1 | 101% |
| Cn1cc(-c2nnc(-c3cn(C)c4ncc(Br)cc34)s2)c2cc(Br)ccc21 | 101% |
| CCOC(=O)c1c(NC(=O)c2cccc(C(F)(F)F)c2)sc2c1CCC(=O)C2 | -9.5% (active) |
| CC[C@]12CC(C(=O)OC)=C3Nc4ccccc4[C@@]34CCN(C14)[C@@H]1c3cc4c(cc3O[C@@H]1[C@H]2O)NC1=C(C(=O)OC)C[C@@]2(CC)C3N(CC[C@@]143)C[C@H]1O[C@H]12 (stereo not given in full) | -35.7% (active) |
| O=S(c1ccccc1)c1ccc2nnnn2n1 (stereo not given) | 112% |
| ClC1=C(Cl)C(Cl)=C(Cl)C1=C/C=C/c1ccccc1 | -50.3% (active) |
| O=c1cc(CSc2nnc(-c3ccc(F)cc3)o2)c2ccc3ccccc3c2o1 | 101% |
| COc1cc(C)cc2oc3oc(=O)c(C(=O)c4cc5cc(Br)ccc5o4)cc3c(=O)c12 | 107% |
| Cc1nc(-c2ccccc2O)ccc1C(=O)N=Nc1c(O)[nH]c2ccc(Br)cc12 | 90.2% |
| COc1cc(/C=C/c2cc(/C=C/c3ccc(O)c(OC)c3)n(C(=O)Nc3ccc(C)cc3C)n2)ccc1O | -30.3% (active) |
| Cc1cc2c(-c3nc4ccccc4[nH]3)c(O)c(O)cc2c(O)c1-c1c(C)cc2c(-c3nc4ccccc4[nH]3)c(O)c(O)cc2c1O | -18.3% (active) |
| COc1ccc(-c2nsc3c2NC(=O)CC3c2ccc(F)cc2)cc1 (stereo not given) | 1.54% (active) |
| S=c1sc2ccccc2n1CN1CCCCC1 | 108% |
| CCCCCCCCCCCCS(=O)CC(C)O (stereo not given) | 106% |
| COc1ccc(C2CC(=O)c3c(nc4ccc(Cl)cc4c3N)C2)cc1 (stereo not given) | 104% |
| COc1ccc(/C(=N\O)c2cc(OC)c(OC)c(OC)c2)c(OC)c1N | 29.2% |
| Cc1nc(-c2ccccc2)cc2c(O)c(C(=O)NN)[nH]c(=O)c12 | 116% |
| O=C(CN1CCCCC1)Sc1nnc2sc3ccccc3n12 | 97.1% |
| CCCCN(C(=O)CC)c1ccccc1 | 106% |
| COC(=O)CC(=O)C(=O)OC | 95.3% |

| SMILES | growth |
| --- | --- |
| CC(=O)c1cccc(OC(=O)c2ccccc2)c1 | 104% |
| CCN(CC)CCN1C(=O)c2c(c3c4cccnc4[nH]c3c3ccc4ccccc4c23)C1=O | 63.3% |
| Cc1ccc(C2=NNC(c3sc(Cl)nc3Cl)C2)cc1 (stereo not given) | 93.5% |
| O=C(C=P(c1ccccc1)(c1ccccc1)c1ccccc1)c1ccc(Br)cc1 | 92% |
| Nc1ncnc2c1c(-c1ccc(Oc3ccccc3)cc1)nn2CC1SSCC1O (stereo not given) | -24.8% (active) |
| Cn1ccnc1C(=O)/C=C/c1ccc(NC(=O)Nc2ccccc2)cc1 | -45.8% (active) |
| COc1ccc(/C=C/C(=O)c2ccc(NC(=O)CSc3nnc(-c4cc(-c5ccccc5)nc5ccccc45)n3-c3ccccc3)cc2)cc1 | 97.2% |
| CCCCCCNC(=O)Oc1ccc(/C(=C(/C)c2ccc(OC)cc2)c2ccc(OCCN3CCCCCC3)cc2)cc1 | 1.03% (active) |
| CN1CCN(CC(=O)Nc2cccc(-n3cc(-c4ccncc4)c(-c4ccc(Cl)c(O)c4)n3)c2)CC1 | 10.7% |
| CCC(CCC(C)C1CCC2C3CC=C4CC(O)CCC4(C)C3CCC12C)C(C)C (stereo not given) (tested in a mixture with another compound) | 114% |
| COc1cc2c(c(OC)c1OC)-c1ccc(OC)c(=O)cc1[C@@H](NC(=O)CCl)CC2 | -5.69% (active) |
| Cc1nn(-c2ccccc2)c2ncnc(N/N=C/c3ccccc3O)c12 | -31.7% (active) |
| CC(=O)Oc1cc(C)c(OC(C)=O)c(C)c1C | 47.1% |
| CCOC(=O)C1(CC(C)C)CCOC1=O (stereo not given) | 99.7% |
| CCCC(O)Cn1ncc(C(=O)OCC)c1NC(=O)NCc1cccc(F)c1 (stereo not given) | 97.3% |
| Cc1ncc([N+](=O)[O-])n1CCOc1ccc(C(=O)/C=C/c2ccc(C(F)(F)F)cc2)cc1 | 71.3% |
| CNC(=O)c1cc(Oc2ccc3c(c2)sc2nc(-c4cc(OC)c(OC)c(OC)c4)cn23)ccn1 | 4.35% (active) |
| CC(O)CNC(Cc1ccccc1)c1ccc2c(c1)OCO2 (stereo not given) | 101% |
| O[C@@H]1Cc2ccc3ccccc3c2N[C@H](c2ccoc2)C1 | 79.4% |
| O=C1CCC/C=C\C[C@H]2C=CC(=O)/C2=C/C[C@H](CCc2cccc(C(F)(F)F)c2)O1 | -38.3% (active) |

Reference: PubChem BioAssay (NCI)
